Sampled rows, rich in hits. Any-hit rate of the full collection: about 4.2%.
tim10-1 inh: tim10-1 yeast growth inhibition | S. cerevisiae tim10-1 ts strain growth, BacTiter-Glo, 24 h | inhibition, % at 20 µM | 330,000 compounds, 2.2% hits;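 active = inhibition of at least 40%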;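 also: mutant grown at 25 °C; 0% = DMSO wells with yeast and 100% = wells holding no yeast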
NALP1 inh: NALP1 inhibition | 280,000 compounds, 0.61% hits | S. cerevisiae NALP1/ASC/caspase-1 growth, X-gal OD620, 72 h | inhibition, % at 10 µM; in the data active = inhibition mostly above about 24%, no sharp cut-off; inactive = mostly below about 32%
tim23-1 inh: inhibits growth of tim23-1 mutant yeast; inhibition, % at 20 µM; S. cerevisiae tim23-1 growth, BacTiter-Glo luminescence, 24 h; 330,000 compounds, 1.3% hits;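 active = growth inhibition of the mutant yeast at or above 50%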;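 also: temperature-sensitive mutant grown at 25 °C; plate controls were DMSO-treated mutant yeast for no effect and medium wells lacking yeast for full effect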
NLRP3 yeast inh: NALP3 inhibition in yeast. Yeast reconstituted NLRP3/ASC/caspase-1, beta-gal luminescence, 24 h. AID 2825. inhibition, % at 10 µM. 330,000 compounds, 0.39% hits;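 active = inhibition of 50% or more; inactive = inhibition below 50%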;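 also: plate controls were induced DMSO wells for no effect and uninduced yeast grown without galactose for full effect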
V-ATPase pHluor: yeast V-ATPase proton transport regulation by pHLuorin. S. cerevisiae, pHLuorin cytosolic pH fluorescence. response, % at 10 µM. 350,000 compounds, 0.37% hits. AID 504577; in the data active = response mostly above about 7.3%, no sharp cut-off; inactive = mostly below about 5.4%; also: actives read high
TIM10 inh: TIM10 yeast growth inhibition; inhibition, % at 10 µM; 330,000 compounds, 1.4% hits; S. cerevisiae TIM10 strain growth, BacTiter-Glo luminescence, 24 h;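 active = inhibition of 40% or more at the single tested concentration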;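 also: wild-type TIM10 isogenic control strain grown at permissive 25 °C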
V-ATPase pH SP: modulates yeast V-ATPase proton transport. response, % at 10 µM. shares compounds with V-ATPase pHluor. 980 compounds, 2% hits. S. cerevisiae pHLuorin cytosolic pH; in the data active = response above about 24%;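 also: plate controls were vehicle wells for no effect and positive control wells for full effect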
An asterisk follows results filed as active; x = no result given.

SMILES	tim10-1 inh	NALP1 inh	tim23-1 inh	NLRP3 yeast inh	V-ATPase pHluor	TIM10 inh	V-ATPase pH SP
O=C(Cc1c(Cl)cccc1Cl)OCC(=O)N1CCOCC1	-2	x	-3	6	13*	-9	3
CC(=O)NN1C(=O)/C(=C\c2ccc(O)cc2)SC1=S	1	-3	11	15	2	5	x
CCCCn1c(N)c(N(CC)C(=O)c2cccc(OCc3ccccc3)c2)c(=O)[nH]c1=O	14	x	10	15	11*	11	0
Cc1cccc2c1CCCC2=O	x	x	x	x	12*	x	-4
O=C(CCc1c[nH]c2ccccc12)Nc1ncccc1O	-6	4	4	23	-2	4	x
COc1ccc(NC(=S)N2CCN(C/C=C/c3ccccc3)CC2)c(OC)c1	12	-24	12	4	12*	10	-1
Nc1cnccc1C(=O)O	9	-15	6	6	1	6	x
COC(=O)c1ccc(C2NC(=S)N(c3ccccc3)C(C)=C2C(=O)Nc2ccccc2OC)cc1 (configuration not stated)	24	14	19	14	11*	3	4
CC(OC(=O)c1nsc(Cl)c1Cl)C(=O)NCCc1ccccc1 (configuration not stated)	13	7	13	35	3	3	x
COc1ccc(/C=C/c2c(-c3ccc(OC)cc3)oc(=O)c3cc(OC)c(OC)cc23)cc1	10	x	16	3	-4	4	x
CCCCn1cnc2c1c(=O)n(CC(=O)c1cc(C)n(C)c1C)c(=O)n2CC(C)C	-8	24	8	15	1	-5	x
COc1cc2c(cc1OC)CN(CCC(C)c1ccc(Cl)cc1)CC2 (configuration not stated)	-9	x	-8	22	13*	0	2
COc1ccc(-c2c(-c3ccc(OC)c(F)c3)c3ccccc3n2C)cc1	10	x	23	17	21*	8	3
COc1ccccc1N(C)S(=O)(=O)c1ccc(C(=O)NCCCN2CCCC2=O)cc1	x	x	x	x	-1	x	x
Cc1[nH]c2c(C)cccc2c1CCNC(=O)c1ccc2c(c1[N+](=O)[O-])C(=O)c1ccccc1C2=O	27	13	39	36	-2	40	x
O=C(CSc1nnc(-c2ccccc2)o1)NC(=O)Cc1ccccc1	-16	x	-8	20	4	-10	0
COc1ccc(C(C)(C)C)cc1NC(=O)COC(=O)CN1C(=O)NC2(CCCCC2C)C1=O (configuration not stated)	5	x	15	11	-4	7	x
O=C(/C=C/c1ccc(Cl)c([N+](=O)[O-])c1)Nc1cccc(NC(=O)c2ccco2)c1	13	10	-3	-2	8.8*	17	-2
CCC(NC(=O)c1ccc(C#CC2(O)CCCCC2)cc1)C(=O)O (configuration not stated)	-3	12	5	12	12*	-2	-1
COc1ccc(N(C)C(=O)c2cc3c(Cl)nc4ccccc4c3s2)cc1	-3	22	10	6	4	5	x
CN(/N=C/c1ccc(Cl)cc1Cl)c1ncc(Cl)cc1C(F)(F)F	-13	14	-24	14	-3	-22	x
Cc1ccc(OCCCSc2n[nH]c(N)n2)cc1	10	-15	1	-10	0	10	x
COc1cccc(C(=O)Nc2ccccc2N2CCCC2)c1	14	0	22	10	3	8	x
Cc1nn(CC(=O)NCCc2ccccc2)c(C)c1[N+](=O)[O-]	12	24	7	4	-1	-22	x
C[C@H](c1ccccc1)n1nnc(COCc2ccccc2)c1C#CCOCc1ccccc1	21	x	27	1	9.9*	18	1
SMILES	tim10-1 inh	NALP1 inh	tim23-1 inh	NLRP3 yeast inh	V-ATPase pHluor	TIM10 inh	V-ATPase pH SP
C[C@H](NS(=O)(=O)c1ccccc1F)C(=O)OCC(=O)Nc1ccc2c(c1)OCCO2	-5	x	8	7	-4	5	x
O=C(Cc1n[nH]c(=O)c2ccccc12)OCC(=O)c1ccc(F)cc1	-3	x	-12	3	-1	3	x
O=C(CN1C(=O)C(=O)N(Cc2ccco2)C1=O)c1c[nH]c2ccccc12	21	-1	17	8	6	4	x
O=C1NCCN/C1=C\C(=O)c1ccc(F)cc1	-1	26	17	13	-2	6	3
O=C(NCc1cccnc1)c1csc2c1CCCC2	-16	20	-7	-3	-3	-10	x
OCCC1CN(Cc2ccccc2OC2CCCC2)CCN1Cc1ccsc1 (configuration not stated)	19	0	8	17	8.4*	12	-1
CC1Oc2ccccc2N(CC(=O)c2cccc(Cl)c2)C1=O (configuration not stated)	27	12	32	-29	8.0*	5	3

Bioassay records as filed in PubChem BioAssay.
